Here are results for 7 compounds from PubChem BioAssay (EPA / NIEHS).

Records with an inconclusive call do not appear. Activity calls are given as the source filed them. The calls were made as follows, unless noted: active = hit-call score of the fitted dose curve at least 0.9, where 1 is the maximum; inconclusive = response in the unintended direction; inactive = score below 0.9.

Test [1] in a line: CCTE_Mundy_HCI_hNP1_Pro_ResponderAvgInten: CCTE's Proliferation Assay in human neuroprogenitor cells, Mundy Lab (AID 2284224). Put shortly: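 Human neuroprogenitors (hNP1, WA09 lineage) receive test chemical after 40 to 44 hours of attachment. A four-hour BrdU pulse begins twenty hours later, followed by fixation and high content imaging; signal is referenced to DMSO controls.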

Test [2] is described as follows: UKN4_HCS_LUHMES_cell_viability: Viability Assessment in the University of Konstanz (UKN) Leist Lab Neurite Outgrowth Assay in human LUHMES cells (UKN4) (AID 2284232; active = hit-call score of the fitted dose curve at least 0.9, where 1 is the maximum; inactive = score below 0.9). Put shortly: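 LUHMES precursors differentiated 2 days, replated at 30000 cells/well without cAMP/GDNF, then compound-treated 24 h. Viability from Hoechst H-33342 and calcein-AM live staining (30 min) by high-content fluorescence imaging; bidirectional fit versus DMSO.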

The nature of test [3]: CCTE_Mundy_HCI_Cortical_NOG_NeuronCount: CCTE's Neurite Outgrowth Assay in rat cortical cells for Neuron Count, Mundy Lab (AID 2284236).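 Also: neurons counted by imaging betaIII-tubulin and Hoechst stained cortical cells; cells exposed to compound for about 48 hours before fixation.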 In short, it runs like this:
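Read-out: neuron number by high-content imaging of betaIII-tubulin (Alexa Fluor-488) and Hoechst-labelled rat primary cortical cells.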

Test [4] can be described thus: CCTE_Mundy_HCI_Cortical_NOG_BPCount: CCTE's Neurite Outgrowth Assay in rat cortical cells for Branch Point Count, Mundy Lab (AID 2284237; active = hit-call score of the fitted dose curve at least 0.9, where 1 is the maximum; inactive = score below 0.9;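 as to AC50: branch points counted about two days after chemical exposure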). In short, it runs like this:
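Measured 50.33 h after dosing, this morphology endpoint uses rat primary cortical cultures labelled for betaIII-tubulin. Branch points are quantified by high-content imaging, with DMSO as negative control and baseline.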

Test [5] in a line: CCTE_Mundy_HCI_hNP1_CellTiter: CCTE's Cell Titer-Glo 2 Assay in human neuroprogenitor cells for Viability, Mundy Lab (AID 2284241).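 As to AC50: a hit is a drop in ATP luminescence versus DMSO meaning reduced viability.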 Put shortly: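 Measures ATP content in human neural progenitors derived from WA09 embryonic cells. Read-out at 26.5 hours after dosing, with DMSO serving as the negative control and baseline.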
A general note: Cellular ATP, detected with luciferase, serves as a proxy for viable cell number.

A short description of test [6]: TAMU_HCS_1.5hr_SingleDonor1434_Cytotoxicity: Cytotoxicity Assessment using High-content Screening (HCS) Fluorescent Imaging for the Texas A&M University (TAMU) 1.5-hr Human Induced Pluripotent Stem Cell (iPSC)-derived Cardiotoxicity Assay (AID 2284234). Put shortly: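 Human iPSC-derived cardiomyocytes dosed at 0.2, 1, 10, 100 uM final (0.5% DMSO) for 90 min at 37 C. Hoechst 33342-stained nuclei counted by 10x high-content imaging; POD is EC10, a 10% drop in total cell count versus DMSO.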

A short description of test [7]: TAMU_PeakParms_SingleDonor1434_QT: Texas A&M University (TAMU) 1.5-hr Human Induced Pluripotent Stem Cell (iPSC)-derived Cardiomyocytes Calcium (Ca+2) Flux Assay for Cardiotoxicity: QT (decay-rise ratio) (AID 2284235). In short, it runs like this: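 iPSC-derived cardiomyocytes (single donor 1434) dosed at 0.2, 1, 10, 100 uM final in 0.5% DMSO, 90 min at 37C. Ca2+ flux fluorescence decay/rise ratio; EC05 (5% increase versus DMSO) as POD, excluding beat-arrest and severe-notch data.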

For the compound `N#Cc1nn(-c2c(Cl)cc(C(F)(F)F)cc2Cl)c(N)c1S(=O)C(F)(F)F` (centres undefined), the compound was classed as inactive in test [1], in test [2], in test [3], in test [4] and in test [5].

Consider `COC(=O)N(OC)c1ccccc1COc1ccn(-c2ccc(Cl)cc2)n1`, for which the AC50 (in general, the concentration giving half of the maximal activity seen) in test [1] was 81.5 µM (active); in test [3], 0.143 µM (active); in test [4], 0.116 µM (active); in test [5] it was 50 µM (active).

As to `CN(C)C(=S)SSC(=S)N(C)C`, the AC50 was 0.0771 µM (active) in test [1], 0.0469 µM (active) in test [3], 0.055 µM (active) in test [4] and 9.92 µM (active) in test [5].

As for `C=CC1(C)OC(=O)N(c2cc(Cl)cc(Cl)c2)C1=O` (centres undefined), the result in test [1], in test [3], in test [4] and in test [5] was inactive.

Turning to `CCOc1cc(Oc2ccc(C(F)(F)F)cc2Cl)ccc1[N+](=O)[O-]`, the half-maximal activity concentration (AC50) in test [1] was 10.9 µM (active); in test [5], 18.9 µM (active).

Regarding `CCCCNC(=O)n1c(NC(=O)OC)nc2ccccc21`, the compound was classed as inactive in test [2]. The AC50 was 10.3 µM (active) in test [4] and 10 µM (active) in test [5].

For the compound `CCCCNC(=O)OCC#CI`, the concentration at half-maximal activity (AC50) in test [6] was 4.75 µM (active). Besides, the outcome in test [7] was inactive.
